Records with an inconclusive call do not appear. Entries that show only a call come without a potency. Calls of active or inactive are those of the source. The call rests on the fitted dose curve; in most records, active means well fitted inhibition curve with a large enough effect in the repeat runs; inconclusive means weak or mixed curves; inactive means no such curve, though single readings can be large or run the other way.
Potency means the concentration at half of the fitted maximal effect.

Chain of Estrogen receptor (Homo sapiens) (P03372 whole entry, looked up): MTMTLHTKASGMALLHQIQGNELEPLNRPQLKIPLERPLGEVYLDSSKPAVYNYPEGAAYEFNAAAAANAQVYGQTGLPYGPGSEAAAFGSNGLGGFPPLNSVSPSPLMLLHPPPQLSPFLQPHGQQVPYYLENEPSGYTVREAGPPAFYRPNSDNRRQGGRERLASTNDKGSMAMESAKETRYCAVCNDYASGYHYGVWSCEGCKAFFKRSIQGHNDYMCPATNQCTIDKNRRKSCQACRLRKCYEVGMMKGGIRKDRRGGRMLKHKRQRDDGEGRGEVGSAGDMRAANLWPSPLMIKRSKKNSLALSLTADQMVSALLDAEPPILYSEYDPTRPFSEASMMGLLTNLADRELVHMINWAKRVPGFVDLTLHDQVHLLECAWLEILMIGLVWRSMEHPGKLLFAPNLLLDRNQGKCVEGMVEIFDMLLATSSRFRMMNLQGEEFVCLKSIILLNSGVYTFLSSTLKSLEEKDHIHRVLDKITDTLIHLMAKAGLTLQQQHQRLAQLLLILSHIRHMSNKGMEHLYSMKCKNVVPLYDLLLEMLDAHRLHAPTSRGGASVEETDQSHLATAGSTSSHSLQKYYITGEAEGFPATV

This assay concerns the target Estrogen receptor (Homo sapiens) (UniProt P03372). In words: qHTS assay to identify small molecule antagonists of the estrogen receptor alpha (ER-alpha) signaling pathway using the BG1 cell line in the presence of 0.1 nM 17-beta-estradiol (AID 1259244). Further: nearly all actives have a fitted effect of over 50% in size. Particulars: VM7Luc4E2 (BG1) ERE-luciferase, antagonist mode, 0.1 nM E2, 22 h; series mostly up to 42.5 µM. From the text: National Center for Advancing Translational Sciences [NCATS]
NIH Chemical Genomics Center [NCGC]
U.S. Environmental Protection Agency [EPA]
National Institutes of Environmental Health Sciences [NIEHS]
National Toxicology Program [NTP]
U.S. Food and Drug Administration [FDA]
Estrogen receptor (ER), a member of the nuclear hormone receptor plays an important role in development, metabolic homeostasis and reproduction. Two subtypes of ER, ER-alpha and ER-beta, have similar expression patterns with some uniqueness in both types. Endocrine disrupting chemicals (EDCs) and their interactions with steroid hormone receptors like ER causes disruption of normal endocrine function. Therefore, it is important to understand the effect of environmental chemicals in ER signaling pathway. For identifying ER antagonists, VM7Luc4E2 cell line was used to screen against Tox21 compound libraries.
VM7Luc4E2 cell line (provided by Denison MS, University of California) endogenously express full-length ER-alpha and is stably transfected with a plasmid containing four estrogen responsive elements (ERE) upstream of a luciferase reporter gene. The current screening for identification of ER-alpha inhibitors against Tox21 compound libraries used lower concentration (0.1 nM) of 17beta-Estradiol as a stimulator.
Tox21 Assay Protocol Summary:
VM7Luc4E2 cells were cultured in phenol red free assay medium containing 10% charcoal stripped FBS for 5 days prior to the assay. The cells were dispensed at 4,000 cells/well in 4 uL of assay medium into white wall/solid-bottom 1536-well plates (Corning Life Sciences, Corning, NY) using a Multidrop Combi (ThermoFisher Scientific, Waltham, MA) dispenser. After the assay plates were incubated at 37C and 5% CO2 for 24 hr, 23 nL of compounds dissolved in DMSO, positive controls or DMSO only was transferred to the assay plates by a Pintool station (Kalypsys, San Diego, CA). The transfer of compounds was followed by the addition of 1 uL of 0.1 nM (final concentration) agonist (17beta-Estradiol)/assay medium using a Flying Reagent Dispenser (FRD, Aurora Discovery, San Diego, CA). The plates were incubated at 37C and 5% CO2 for 22 hr. For luciferase reporter gene assay, 4 uL of ONE-Glo reagent (Promega Corporation, Madison, WI) was added to each well using the FRD and after 30 min incubation at room temperature luminescence intensity was measured using ViewLux plate reader (PerkinElmer, Shelton, CT).
(In general: Quantitative high-throughput screening tests each substance at several concentrations.)
In the case of `COc1cc2nc(N(C)CCCNC(=O)C3CCCO3)nc(N)c2cc1OC` (stereo not given), the Potency is 23.7 µM (active).
For `O=C(OCCCCCCOC(=O)c1ccccc1)c1ccccc1` the value was “inactive”.
The result for `Brc1c2ccccc2cc2ccccc12` reads “inactive”.
For `COc1cc(Cl)ccc1Oc1ccc(Cl)cc1Cl`, the Potency result was “inactive”.
As to `CCN(CC)CCOC(=O)C(c1ccccc1)C1CCCCC1` (stereo not given), the Potency entry was “inactive”.
Consider `C/C=C/C(=O)CC`, for which the Potency result was “inactive”.
For the molecule `CN(C)CCN(Cc1ccsc1)c1ccccn1`, the Potency result was “inactive”.
On to `O=C1[C@H]2CCCC[C@H]2C(=O)N1CCCCN1CCN(c2nsc3ccccc23)CC1`, for which the Potency entry is “inactive”.
The result for `CN(C)c1ccc(CCO)cc1` reads “inactive”; that for `c1ccc(CNCCNCc2ccccc2)cc1`, “inactive”.
The result for `CCOc1ccc(O)cc1` reads “inactive”; that for `CN1CCC(N(Cc2cccs2)c2ccccc2)CC1`, “inactive”.
Consider `CCNc1cc(O)ccc1C`, for which the Potency entry was “inactive”.
The result for `CCCCNc1ccc(C(=O)OCCOCCOCCOCCOCCOCCOCCOCCOCCOC)cc1` reads 8.41 µM (active); that for `Cc1oc(-c2ccccc2)nc1CCOc1cccc2c1ccn2CCC(=O)O`, “inactive”.
For `C[C@@H]1C[C@H]2[C@@H]3CCC4=CC(=O)C=C[C@]4(C)[C@@]3(F)[C@@H](O)C[C@]2(C)[C@@]1(O)C(=O)COC(=O)c1ccncc1`, the Potency result was “inactive”.
For `CCOC(=O)NCCOc1ccc(Oc2ccccc2)cc1` the value was 43.3 µM (active); for `C=C(C)C(=O)OCCOCC`, 54.7 µM (active).
Turning to `Nc1cccc(S(=O)(=O)c2cccc(N)c2)c1`, the Potency result was “inactive”.
In the case of `CC1=CC=C(C(C)C)CC1`, the Potency result is “inactive”.
The result for `Clc1ccc2c(c1)CCc1cccnc1C2=C1CCNCC1` reads “inactive”; that for `CCN(CC)CCNc1ccc(CNC=O)c2sc3ccc(OC)cc3c(=O)c12`, “inactive”.
The result for `C=CC(=O)OCCOCCOCCOCCOC(=O)C=C` reads 54.8 µM (active); that for `O=C(O)c1ccco1`, “inactive”.
As to `COc1cc(C(=O)OCCCN2CCCN(CCCOC(=O)c3cc(OC)c(OC)c(OC)c3)CC2)cc(OC)c1OC`, the Potency was 13.3 µM (active).
`Nc1cccc([N+](=O)[O-])c1`: the Potency result was “inactive”.
Regarding `COc1cccc(N(C)C(=S)Oc2ccc3c(c2)CCCC3)n1`, the Potency entry was “inactive”.
The result for `CCCCCCCCCCCCCCCCOS(=O)(=O)O` reads “inactive”; that for `CC[N+](C)(CC)CCOC(=O)C(O)(c1ccccc1)C1CCCCC1` (stereo not given), “inactive”.
As for `Cc1nn(C)c(Oc2ccccc2)c1/C=N/OCc1ccc(C(=O)OC(C)(C)C)cc1`, the Potency was 0.0122 µM (active).
Regarding `CCOc1ccc(N)c([N+](=O)[O-])c1`, the Potency result was “inactive”.
For `COc1ccc(C(=O)Nc2nc3ccccc3c(NCc3ccccc3)c2C#N)cc1` the value was 10.9 µM (active); for `Nc1ccc([N+](=O)[O-])c(C(F)(F)F)c1`, “inactive”.
As for `CCCCCCCN`, the Potency entry was “inactive”.
For `O=C1CCC(=O)O1` the value was “inactive”.
The result for `Cc1c(N)cccc1[N+](=O)[O-]` reads “inactive”; that for `CCOC(=O)C1=C[C@]2(CC)CCCN3CCc4c(n1c1ccccc41)[C@@H]32`, “inactive”.
As to `CC(=O)c1cccc([N+](=O)[O-])c1`, the Potency result was “inactive”.
For `NS(=O)(=O)c1ccc(N2CCCCS2(=O)=O)cc1` the value was “inactive”; for `C[N+]1(CC2COC(c3ccccc3)(C3CCCCC3)O2)CCCCC1` (stereo not given), “inactive”.
